# Reference: PubChem BioAssay (NCATS)
# Records with an inconclusive call do not appear. A number with no mark means an inactive call. Active and inactive are the calls of the source. Calls come from the whole dose curve; as a rule, active = well fitted inhibition curve with a large enough effect; inconclusive = small, poorly fitted or top-dose-only effect, or effect the other way; inactive = no such curve, though single readings can be large or run the other way.
# Assay: Quantitative high throughput screen for delayed death inhibitors of the malarial parasite plastid, 96 hour incubation (AID 488745); note: nearly all actives have a fitted effect of over 70% in size
# Details: Plasmodium falciparum growth; series mostly up to 28.7 µM; activity change, negative = inhibition: at the top concentration
# Text: NIH Molecular Libraries Probe Production Network [MLPCN]
# NIH Chemical Genomics Center [NCGC]
# Assay Provider: David Fidock and Eric Ekland, Columbia University
# The goal of this screen is to discover new antimalarial compounds that act by inhibiting the development of the apicoplast in the malarial parasite Plasmodium falciparum. The biochemical processes that make this organelle essential for erythrocytic stage parasites are not well understood. However, antibiotics such as azithromycin and tetracycline, which target the apicoplast translational machinery, have a potent antimalarial effect.
# We have developed a cell-based assay that measures parasite growth based on the expression of an integrated copy of a firefly luciferase reporter. To detect small molecules that cause this 'delayed death' phenotype, erythrocytes infected with the luciferase-expressing parasites were incubated with compounds for either one or two generations, corresponding to 48 and 96 hours, respectively. Compounds that inhibit parasite growth in the second generation, but not the first, should be enriched in antimalarials that target the apicoplast. Growth inhibition is detected by a decrease in luciferase activity
# Four microliters of culture medium (RPMI 1640 with 0.5% w/v Albumax (GIBCO), 24 mM sodium bicarbonate and 10 ug/mL gentamycin) were dispensed by a Multi-drop Combi into white solid 1536-well plates (Grenier) and 23 nL compound was added by a pin tool. Four microliters of infected erythrocytes (2% hematocrit, 0.1% parasitemia final concentration) in culture medium were dispensed and the plates incubated for 96 hours at 37 C in 5% CO2. Two microliters of luciferase detection reagent was added and luminescence was detected by a ViewLux (PerkinElmer) reader
# % is set by controls: 0 for no effect and ±100 for the full control effect; potency is the fitted concentration of half-maximal effect.
Compound,"activity change, negative = inhibition",Potency
CCCCCCCCCCCCCCCCCCOC[C@H](COP(=O)([O-])OCC[N+](C)(C)C)OC,-8.36%,
NCCC1CCCC(CCN)N1 (stereo not given),-3.2%,
CCCCOC(=O)NS(=O)(=O)c1sc(CC(C)C)cc1-c1ccc(Cn2c(CC)nc3c(C)cc(C)nc32)cc1,-98.6%,
C=CCN1CCc2c(cc(O)c(O)c2Br)[C@@H](c2ccccc2)C1,-51.1%,
COc1cc(CNC(=O)CCCCCCC(C)C)ccc1O,-14.2%,
NC1C=CC=C(C(=O)O)C1 (stereo not given),-31.9%,
NCCCCN,0.821%,
COc1cc(/C=C(\C#N)C(=O)c2ccc(O)c(O)c2)cc(I)c1O,-8.2%,
O=C(O)C1=CCCNC1,18.8%,
COc1ccc2c(c1)c(CC(=O)O)c(C)n2C(=O)c1ccccc1,3.29%,
O=C(O)c1cccnc1C(=O)O,-14%,
CCCCCCCC/C=C\CCCCCCCC(=O)NCCc1ccc(O)c(O)c1,,14.7 µM (active)
CSC(=N)N,6.11%,
O=C(c1ccc2c(c1)OCCO2)N1CCCCC1,9.1%,
OCC1NCC(O)C(O)C1O (stereo not given),14.6%,
COCc1nc2c([nH]1)c(=O)n(C)c(=O)n2CC(C)C,-1.9%,
NC(=O)c1cc[n+](CC2=C(C(=O)O)N3C(=O)[C@@H](NC(=O)[C@@H](c4ccccc4)S(=O)(=O)[O-])[C@H]3SC2)cc1,3.34%,
CNCCNS(=O)(=O)c1cccc2cnccc12,-4.64%,
COc1ccccc1N1CCN(CCCCN2C(=O)c3ccccc3C2=O)CC1,10.2%,
CCOC(=O)C12CC1/C(=N/O)c1ccccc1O2 (stereo not given),-1.5%,

Compound,"activity change, negative = inhibition",Potency
NCC(O)C1CCCCCCC1 (stereo not given),7.27%,
Cc1cc2c(cc1Cl)N(C(=O)Nc1ccnc3ccccc13)CC2,10%,
[N-]=[N+]=Nc1ccc(C(=O)CSC[C@H](NC(=O)CC[C@H](N)C(=O)O)C(=O)NCC(=O)O)cc1,-5.4%,
CC1CNCCN1S(=O)(=O)c1cccc2cnccc12 (stereo not given),-13.2%,
O=C(O)c1ccccc1Nc1cccc(OCc2ccc3ccccc3n2)c1,6.56%,
O=S(=O)(c1cccc2c(Cl)cccc12)N1CCCNCC1,-36%,
N#CC(C#N)=C(N)/C(C#N)=C/c1ccc(O)cc1,-12.7%,
O=c1[nH]c2cc(Cl)ccc2c(O)c1-c1ccc(Oc2ccccc2)cc1,14.5%,
CC(C)NCC(O)COc1ccc(CC(N)=O)cc1 (stereo not given),0.534%,
CC(=O)N[C@@H](Cc1c[nH]c2ccccc12)C(=O)OCc1cc(C(F)(F)F)cc(C(F)(F)F)c1,-1.77%,
CSC(N)=NCCC[C@H](N)C(=O)O,3.14%,
C#CC(N)CCC(=O)O (stereo not given),-2.92%,
CC[N+](CC)(CC)CC(=O)Nc1c(C)cccc1C,-18.8%,
CCCn1c(=O)c2[nH]c(-c3ccc(S(=O)(=O)O)cc3)nc2n(CCC)c1=O,-17.8%,
CC(C)(CO)Cc1cc(C(C)(C)C)c(O)c(C(C)(C)C)c1,2.76%,
N[C@@H](CS(=O)O)C(=O)O,29.3%,
N#Cc1cc2nc(O)c(O)nc2cc1[N+](=O)[O-],-19.7%,
NCCCCN=C(N)N,-9.14%,
NC(N)=NC(N)=Nc1cccc(Cl)c1,,9.28 µM (active)
CCCCCCCCCCCCCCSCC(=O)O,-3.68%,
